Measurements published in PubChem BioAssay (Tox21).
“And” between values parts separate entries of the source, which are not always exact repeats. Equal values may be shown once. Records with an inconclusive call do not appear. The source made the active and inactive calls. Unless noted, calls follow the shape of the dose curve; as a rule, active = well fitted curve in the direction sought with a large enough effect in the repeat runs; inconclusive = weak or mixed curves; inactive = flat fitted curve, though single readings scatter.

Legend:
[1] = qHTS assay to test for compound auto fluorescence at 535 nm (green) in HEK293 cells (AID 720680); settings: green autofluorescence 485/535 nm; series mostly up to 91.3 µM
[2] = qHTS assay to test for compound auto fluorescence at 460 nm (blue) in HEK293 cell free culture (AID 720681); settings: cell-free medium, autofluorescence 405/460 nm (blue); series mostly up to 91.3 µM; also: potency is read from the fitted curve at half-maximal effect
In short: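 Test compounds were pinned into cell-free culture medium (DMEM with 10% FBS) and fluorescence was read directly at Ex/Em 405/460 nm. Signals were expressed as fluorescence equivalents of triamterene, with DMSO vehicle as control.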

[3] = qHTS assay to test for compound auto fluorescence at 535 nm (green) in HEK293 cell free culture (AID 720682); settings: cell-free medium, green autofluorescence 485/535 nm, stronger effect = higher value; series mostly up to 91.3 µM
In short: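 Read-out: 485/535 nm fluorescence intensity, calibrated against fluorescein. Medium only (DMEM + 10% FBS, no cells); test compound or DMSO vehicle added by pintool before plate reading.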

[4] = qHTS assay to test for compound auto fluorescence at 590 nm (red) in HEK293 cell free culture (AID 720683); settings: cell-free medium autofluorescence, Ex540/Em590 red; series mostly up to 91.3 µM
In short: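 Tox21 10K library compounds were pinned into cell-free DMEM with 10% FBS and fluorescence was read at excitation 540 nm. Activity is expressed as Rose Bengal sodium equivalency.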

[5] = qHTS assay to test for compound auto fluorescence at 590 nm (red) in HepG2 cell free culture (AID 720684); settings: cell-free medium autofluorescence, red 540/590 nm; series mostly up to 91.3 µM
In short: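 Measured in medium alone (MEM containing 10% FBS) following pintool addition of compound; emission at 590 nm with 540 nm excitation, referenced to Rose Bengal sodium.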

[6] = qHTS assay to test for compound auto fluorescence at 460 nm (blue) in HepG2 cell free culture (AID 720685); settings: Cell-free culture medium, blue autofluorescence 405/460 nm; series mostly up to 91.3 µM
In short: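 Compound (23 nL) or DMSO pinned into cell-free MEM with 10% FBS; blue fluorescence read at 405/460 nm excitation/emission, expressed as auto-fluorescence equivalency to triamterene.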

[7] = qHTS assay to test for compound auto fluorescence at 535 nm (green) in HepG2 cell free culture (AID 720686); settings: Cell-free medium, green autofluorescence 485/535 nm; series mostly up to 91.3 µM
[8] = qHTS assay to test for compound auto fluorescence at 460 nm (blue) in HepG2 cells (AID 720687); settings: autofluorescence 405/460 nm, 1 h; series mostly up to 91.3 µM
In short: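 Cells (2,000/well in MEM with 10% FBS) attached overnight at 37 C, then were exposed to compound or DMSO for 1 hr at 37 C, 5% CO2. Fluorescence read at Ex/Em 405/460 nm, expressed as triamterene-equivalent signal.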

[9] = biological target: Glucocorticoid receptor (Homo sapiens) (UniProt P04150); test: qHTS assay to identify small molecule agonists of the glucocorticoid receptor (GR) signaling pathway (AID 720691; active = well fitted activation curve with a large enough effect in the signal ratio in the repeat runs, not every such curve was filed as active; the % refers to the signal ratio); settings: GR-bla HeLa, beta-lactamase reporter ratio, 18 h; activation: at 62.4 µM (top of the series) unless noted
In short: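 Agonist mode in a HeLa line carrying a GRE-controlled beta-lactamase reporter. Compounds act for 18 h at 37 C before a 2 h room-temperature FRET substrate step and fluorescence reading.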

[10] = biological target: Glucocorticoid receptor (Homo sapiens) (UniProt P04150); test: qHTS assay to identify small molecule antagonists of the glucocorticoid receptor (GR) signaling pathway (AID 720692; active = well fitted inhibition curve with a large enough effect in the signal ratio in the repeat runs, not every such curve was filed as active; the % refers to the signal ratio; also: potency is read from the fitted curve at half-maximal effect); settings: GR-bla HeLa, beta-lactamase FRET ratio, dexamethasone-stimulated, 18 h; series mostly up to 58.5 µM
In short: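 Cells plated, rested 4 h at 37 C/5% CO2; compounds in DMSO pin-transferred; dexamethasone added to 5 nM final; 18 h at 37 C; B/G FRET substrate added, 2 h room temperature; fluorescence measured.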

Measured: Potency

Glucocorticoid receptor (Homo sapiens), sequence (P04150 whole entry, looked up): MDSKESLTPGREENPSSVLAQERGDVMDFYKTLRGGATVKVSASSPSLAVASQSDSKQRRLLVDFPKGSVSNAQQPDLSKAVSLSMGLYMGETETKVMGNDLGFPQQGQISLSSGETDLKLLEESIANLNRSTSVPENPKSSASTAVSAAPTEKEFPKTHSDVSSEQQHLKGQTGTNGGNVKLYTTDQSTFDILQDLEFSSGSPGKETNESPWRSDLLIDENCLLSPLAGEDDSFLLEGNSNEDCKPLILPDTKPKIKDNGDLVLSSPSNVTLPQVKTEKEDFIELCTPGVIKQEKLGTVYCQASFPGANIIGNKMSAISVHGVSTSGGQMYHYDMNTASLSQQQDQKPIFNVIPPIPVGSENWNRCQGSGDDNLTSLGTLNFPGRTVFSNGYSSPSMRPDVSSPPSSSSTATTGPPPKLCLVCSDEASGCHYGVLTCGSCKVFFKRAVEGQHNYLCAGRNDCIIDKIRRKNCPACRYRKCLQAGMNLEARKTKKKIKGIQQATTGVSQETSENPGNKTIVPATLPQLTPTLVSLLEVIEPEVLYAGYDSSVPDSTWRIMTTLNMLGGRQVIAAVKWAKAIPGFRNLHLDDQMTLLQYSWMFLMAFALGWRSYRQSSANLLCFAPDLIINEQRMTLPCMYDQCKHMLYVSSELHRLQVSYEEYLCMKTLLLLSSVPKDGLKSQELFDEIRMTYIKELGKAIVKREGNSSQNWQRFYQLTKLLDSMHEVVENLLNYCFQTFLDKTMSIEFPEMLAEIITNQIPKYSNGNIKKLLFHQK

OCC#CCO
inactive: all assays above

CCCCCCCCCCC=CC1CC(=O)OC1=O (centres undefined)
active: [10] 15.6 µM and 49 µM
inactive: all other assays above

CCCCCC/C=C/CCCCCCCC(=O)O
inactive: all assays above

NC(=O)/N=N/C(N)=O
inactive: all assays above

C=C(C)C(=O)OCCC[Si](OC)(OC)OC
inactive: all assays above

CC(C)(N=C=O)c1cccc(C(C)(C)N=C=O)c1
inactive: all assays above

OC1CCCC1
inactive: all assays above

CCCCCCCCCCCCN
inactive: all assays above

O=S(=O)(Oc1ccc(Cl)cc1Cl)c1ccccc1
not listed: [6] | [9] | [10]
inactive: all other assays above

O=[N+]([O-])C(CO)(CO)CO
not listed: [6] | [9] | [10]
inactive: all other assays above

CCc1ccccc1O
inactive: all assays above

CCOC(=O)[C@H](CCc1ccccc1)N[C@@H](C)C(=O)N1Cc2ccccc2C[C@H]1C(=O)O
inactive: all assays above

OCC1CCCO1 (centres undefined)
inactive: all assays above

NC(=O)NNc1ccccc1
inactive: all assays above

CCCCCCC(C)(C)S
inactive: all assays above

C=C1C2CCC(C2)C1(C)C (centres undefined)
inactive: all assays above

Cc1ccc(N)c(S(=O)(=O)O)c1
inactive: all assays above

O=C(O)c1ccc([N+](=O)[O-])cc1
inactive: all assays above

Clc1ccc(Cl)c(Cl)c1Cl
inactive: all assays above

CC(C)(C)C1CCC(O)CC1 (centres undefined)
inactive: all assays above

CCCCNC(N)=O
inactive: all assays above

C=C(C#N)C(=O)OCC
inactive: all assays above

NCc1cccc(CN)c1
inactive: all assays above

CC(=O)CCc1ccccc1
not listed: [6] | [9] | [10]
inactive: all other assays above

CCCCCCOC(C)=O
not listed: [6]
inactive: all other assays above

CC#C[C@]1(O)CC[C@H]2[C@@H]3CCC4=CC(=O)CCC4=C3[C@@H](c3ccc(N(C)C)cc3)C[C@@]21C
not listed: [6] | [10]
inactive: all other assays above

CCC(=O)O
not listed: [6]
inactive: all other assays above

CC[Si](OC(C)=O)(OC(C)=O)OC(C)=O
not listed: [6] | [9] | [10]
inactive: all other assays above

Cc1cc(=O)[nH]c(C(C)C)n1
not listed: [6]
inactive: all other assays above

OCCOCCOCCOCCO
not listed: [6]
inactive: all other assays above

O=S(=O)(O)CCS
not listed: [6]
inactive: all other assays above

CS(=O)(=O)Nc1ccc([N+](=O)[O-])cc1Oc1ccccc1
not listed: [6] | [9] | [10]
inactive: all other assays above

Oc1ccc2ccccc2c1
not listed: [6]
inactive: all other assays above

CS(=O)(=O)c1ccc([C@@H](O)[C@@H](CO)NC(=O)C(Cl)Cl)cc1
not listed: [6]
inactive: all other assays above

CC(C)Cc1ccccc1
not listed: [6]
inactive: all other assays above

CC(C)(CO)COC(=O)C(C)(C)CO
not listed: [6]
inactive: all other assays above

O=C(Cl)c1c(Cl)c(Cl)c(C(=O)Cl)c(Cl)c1Cl
not listed: [6]
inactive: all other assays above

O=S(=O)(O)c1cc(S(=O)(=O)O)c2c(N=Nc3ccccc3)c(O)ccc2c1
not listed: [6]
inactive: all other assays above

Oc1ccc2ccccc2c1N=Nc1ccccc1
not listed: [6] | [9] | [10]
inactive: all other assays above

OC[C@@H](O)[C@H](O)[C@H](O)[C@@H](O)CO
not listed: [6] | [9] | [10]
inactive: all other assays above

O=C(O)c1cc(-c2ccccc2)nc2ccccc12
not listed: [6]
inactive: all other assays above

COCC(=O)O
not listed: [6]
inactive: all other assays above

CCCCC/C=C\C/C=C\CCCCCCCC(=O)OC
not listed: [6] | [9] | [10]
inactive: all other assays above

CCCCCCCCCCCCOCC1CO1 (centres undefined)
not listed: [6]
inactive: all other assays above

CC1=C(CC(=O)O)c2cc(F)ccc2/C1=C\c1ccc(S(C)=O)cc1 (centres undefined)
not listed: [6]
inactive: all other assays above

Nc1nc2ncc(CNc3ccc(C(=O)N[C@@H](CCC(=O)O)C(=O)O)cc3)nc2c(=O)[nH]1
active: [2] 35.5 µM
not listed: [6] | [8]
inactive: all other assays above

O=[N+]([O-])c1cc(N(CCO)CCO)ccc1NCCO
not listed: [6] | [9] | [10]
inactive: all other assays above

CCCCOCCOCCOC(=O)CCCCC(=O)OCCOCCOCCCC
not listed: [6]
inactive: all other assays above

CN(C)c1ccc(C(=N)c2ccc(N(C)C)cc2)cc1
not listed: [2] | [8] | [10]
inactive: all other assays above

CCCCOCCO
not listed: [6]
inactive: all other assays above

CCCCCCCCCC(=O)O
not listed: [6]
inactive: all other assays above

CN(C)c1cccc(O)c1
not listed: [6]
inactive: all other assays above

CCc1ccc(O)cc1
not listed: [6]
inactive: all other assays above

Cc1ccc(C(=O)O)o1
not listed: [6]
inactive: all other assays above

C[C@@H]1O[C@@H](OC[C@H]2O[C@@H](Oc3c(-c4ccc(O)c(O)c4)oc4cc(O)cc(O)c4c3=O)[C@H](O)[C@@H](O)[C@@H]2O)[C@H](O)[C@H](O)[C@H]1O
not listed: [6]
inactive: all other assays above
